Measured values: PubChem BioAssay (NCI)
Compounds without any hit were thinned out: in the full panel of roughly 79,000, 15% have a hit. Active and inactive are the calls of the source. No stated cut-off is given here; in the data, active means growth inhibition above about 70%; inactive means the rest.

How the values were obtained:
[1] = NCI Yeast Anticancer Drug Screen. Data for the rad50 strain (AID 155);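 further: 0% = growth of vehicle-only cultures of the same strain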; conditions: S. cerevisiae rad50 strain growth inhibition; at 50.0 µM; stronger effect = higher value
Summary of the method: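 DNA repair mutant yeast, compound exposure, growth read-out; inhibition is taken relative to vehicle.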

[2] = NCI Yeast Anticancer Drug Screen. Data for the mec2-1 strain (AID 157); conditions: S. cerevisiae mec2-1 strain, at 50.0 µM, stronger effect = higher value
Summary of the method: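 Yeast mec2-1 mutant treated with compound. Readout: growth inhibition vs vehicle controls.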

[3] = NCI Yeast Anticancer Drug Screen. Data for the sgs1 mgt1 strain (AID 161);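 further: 0% = growth of cultures given vehicle only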; conditions: S. cerevisiae sgs1 mgt1 strain, at 50.0 µM, stronger effect = higher value
Summary of the method: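 Mutant yeast exposed to compound; growth scored against vehicle-only wells.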

[4] = NCI Yeast Anticancer Drug Screen. Data for the cln2 rad14 strain (AID 165);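 further: 0% = growth equal to vehicle treated cultures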; conditions: S. cerevisiae cln2 rad14 strain, at 50.0 µM, stronger effect = higher value
Summary of the method: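 cln2 rad14 yeast strain; compound exposure; growth inhibition read vs vehicle controls.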

[5] = NCI Yeast Anticancer Drug Screen. Data for the bub3 strain (AID 167); conditions: S. cerevisiae bub3 mutant strain, at 50.0 µM, stronger effect = higher value
Summary of the method: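 In this screen, a yeast mutant lacking normal mitotic checkpoint function is challenged with compound. Relative growth versus vehicle gives the inhibition value.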

[6] = NCI Yeast Anticancer Drug Screen. Data for the mlh1 rad18 strain (AID 175); conditions: S. cerevisiae mlh1 rad18 strain growth inhibition; at 50.0 µM; stronger effect = higher value
Summary of the method: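 Yeast w/ defined DNA-repair lesions; compound exposure; growth vs vehicle controls → % inhibition.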

Measured: growth inhibition

CN(C)C1C(CO)C(CO)C1(C)C (stereo unspecified)
inactive: [1] -5.5% | [2] -8.5% | [3] -3.9% | [4] -11.9% | [5] -2.25% | [6] -7.55%

COC(=O)C(=O)C(C(=O)C=C(C)C)c1nc2n(c1O)C(=N)N=N2 (stereo unspecified)
inactive: [1] 13.2% | [2] 20.9% | [3] 14.3% | [4] -1.75% | [5] 13.1% | [6] 17.4%

NNc1ncnc2c1ncn2Cc1ccccc1
inactive: [1] 1.65% | [2] -3.1% | [3] 1.75% | [4] -2.05% | [5] -22.6% | [6] -14.4%

O=c1[nH]c2cc([N+](=O)[O-])ccc2nc1/C(=N/Nc1ccccc1)C(O)c1ccc(C(O)/C(=N\Nc2ccccc2)c2cnc3cc([N+](=O)[O-])ccc3n2)cc1 (stereo unspecified)
inactive: [1] -4.05% | [2] -23.9% | [3] -11.4% | [4] 5.25% | [5] -6.45% | [6] -4.3%

N#Cc1ccccc1NC(=O)C(=O)C1NC(=S)NC1=O (stereo unspecified)
inactive: [1] 15.4% | [2] -1.75% | [3] 26% | [4] 13.6% | [5] -3.2% | [6] 18.1%

COC(=O)C(Cc1nc2ccccc2[nH]c1=O)C(NO)C(=O)Nc1c(Cl)cc([N+](=O)[O-])cc1Cl (stereo unspecified)
inactive: [1] -3.85% | [2] -7.4% | [3] 36.6% | [4] 10.2% | [5] 22.2% | [6] -1.75%

Sc1ccc2ccccc2c1
inactive: [1] 12.4% | [2] 9.15% | [3] -23.3% | [4] -38.4% | [5] -17.1% | [6] -30.4%

CC(=O)[CH-]C(=O)c1ccccc1.CC(=O)[CH-]C(=O)c1ccccc1.CC[C@H](/C=C/C(C)[C@H]1CCC2[C@@H]3CC=C4C[C@@H]([O-])CC[C@]4(C)C3CC[C@@]21C)C(C)C.CC[O-].[Ti+4] (stereo partly specified)
inactive: [1] 8% | [2] -4.6% | [3] -2.45% | [4] -2.3% | [5] 5.3% | [6] -12.2%

O=C(c1ccccc1)C1Nc2ccccc2CO1 (stereo unspecified)
inactive: [1] -5% | [2] -13.3% | [3] -13.5% | [4] -23.4% | [5] -1.6% | [6] 28.9%

CCCOc1cc(C)c(C(=O)OC(C)CN2CCCC2)c(C)c1 (stereo unspecified)
inactive: [1] 3.5% | [2] -22.4% | [3] 15.8% | [4] -43.7% | [5] -2.1% | [6] -20.4%

COc1cc(C2C3=C(COC3=O)Oc3cc4c(cc32)OCO4)cc(OC)c1OC (stereo unspecified)
inactive: [1] -3.15% | [2] 24.1% | [3] -8.35% | [4] 14.2% | [5] -12.2% | [6] 3.5%

CNC(=O)C1CCC(CC2CCCCC2)CC1 (stereo unspecified)
inactive: [1] 45.4% | [2] 49.5% | [4] 11.2% | [5] 42.8% | [6] 38.5%
active: [3] 77.1%

Cc1nn(C(=O)c2ccc(Cl)cc2)c2c1C(c1ccco1)SC(N)=N2 (stereo unspecified)
inactive: [1] -28.6% | [2] -17.5% | [3] -8.8% | [4] -17.9% | [5] -18.1% | [6] -14.8%

O=c1c2cc(S(=O)(=O)Nc3c(Cl)cccc3Cl)ccc2ncn1NS(=O)(=O)c1ccc2ccccc2c1
inactive: [1] -21.8% | [2] -8.6% | [3] -12.4% | [4] 10.4% | [5] -7.9% | [6] -3.75%

CC1(C)CN(CCO)C(C)(C)CN1CCO
inactive: [1] 13.4% | [2] 7.35% | [3] 7.2% | [4] 12.4% | [5] -27.7% | [6] -10.1%

COc1cc(O)c2c(c1)C(=O)c1cc3c(c(O)c1C2=O)C(O)C(OC)C(C)(O)C3O (stereo unspecified)
active: [1] 72.5% | [3] 72%
inactive: [2] 54.3% | [4] 42.6% | [5] 64.8% | [6] 68.2%

Cc1cc2c(cc1C)NC(C)CC(=O)N2 (stereo unspecified)
inactive: [1] 5.8% | [2] -13.1% | [3] 4.2% | [4] 14.1% | [5] -0.2% | [6] 21.7%

O=c1cc(CSc2ncnc3nc[nH]c23)occ1O
inactive: [1] -11.3% | [2] -4.4% | [3] -2.1% | [4] 2.55% | [5] 11.8% | [6] 4.2%

COC(=O)C1=C(C)N(NC(=O)c2cccc(Cl)c2)C(C)(O)C12CCOC2=O (stereo unspecified)
inactive: [1] 37.6% | [2] -21.6% | [3] 4.15% | [4] 6.65% | [5] 0.6% | [6] 38.1%

C=CCOCn1ccc(N)nc1=O
inactive: [1] -3.3% | [2] -0.55% | [3] 1.8% | [4] 7% | [5] -6.05% | [6] -2.95%

CC1(C)OCC(C(OC(=O)c2ccc([N+](=O)[O-])cc2)C(OC(=O)c2ccc([N+](=O)[O-])cc2)C2COC(C)(C)O2)O1 (stereo unspecified)
inactive: [1] 24.6% | [2] 4.25% | [3] -5.3% | [4] 41.2% | [5] 2.9% | [6] 20.4%

COc1cc(C(=O)N2C3C4CCC(C)(OC4(C)C)C32)cc(OC)c1OC (stereo unspecified)
inactive: [1] 18.4% | [2] -15.4% | [3] 2.8% | [4] 10.2% | [5] 6% | [6] -8.9%

COC(=O)C(=O)c1c(-c2ccc(O)c(OC)c2)[nH]c2[nH]n(-c3ccccc3)c(=O)c2c1=O
inactive: [1] 24.6% | [2] -17.2% | [3] -1.75% | [4] -30.1% | [5] 14.8% | [6] 14.5%

CN(C)C(=O)c1cccc(C2CCCCC2)c1O
inactive: [1] -10.8% | [2] 1.85% | [3] 14.6% | [4] -81.4% | [5] -18.6% | [6] -14.7%

COc1cccc(/C=C2\C(=O)N(C(=O)Cc3ccccc3)N=C2C)c1
inactive: [1] 4.3% | [2] -30.2% | [3] -34.8% | [4] -0.45% | [5] -14.8% | [6] -24.1%

CC(=O)NC(C)(C)C1CCC(C)CC1 (stereo unspecified)
inactive: [1] -7.95% | [2] 5.45% | [3] 1.55% | [4] 8.05% | [5] 9.65% | [6] -38.8%

CC12CCC(O)CC1=CCC1C2CCC2(C)C1CCC21SCCS1 (stereo unspecified)
inactive: [1] 2.35% | [2] 9.7% | [3] 20.2% | [4] 14.4% | [5] 13.8% | [6] 13%

NC1=C(O)C(=O)C(c2ccc3c(c2)CCC3)O1 (stereo unspecified)
inactive: [1] -24.5% | [2] -14.7% | [3] -22.4% | [4] -12.6% | [5] -14% | [6] -9.1%

Cc1cc(C)c(C)c(C(=O)OC(C)C)c1C
inactive: [1] 2.7% | [2] -9.7% | [3] 3.35% | [4] 15.4% | [5] -3.85% | [6] -8.55%

O=S(O)CCCSSSCCCS(=O)O
inactive: [1] 26.1% | [2] 20.9% | [3] 45.5% | [4] 37% | [5] 20% | [6] 38.6%

O=[N+]([O-])c1ccc2[nH]c(-c3ccccc3)cc2c1
inactive: [1] 5.2% | [2] 10.8% | [3] -3.6% | [4] 7.3% | [5] -2.2% | [6] 18.9%

O=C(O)/C=C/C(=O)Nc1cccc2c1Cc1ccccc1-2
inactive: [1] -7.2% | [2] 9% | [3] 20.9% | [4] -29.5% | [5] -4.3% | [6] 19.9%

COC(=O)C(C)OC(=O)OCC(C)C (stereo unspecified)
inactive: [1] -11.1% | [2] -1.9% | [3] 0.15% | [4] -2.95% | [5] -2.95% | [6] -11.8%

O=C(O)C1(Nc2ccc(Cl)cc2)CCCC1
inactive: [1] 14.3% | [2] -6.75% | [3] -12.6% | [4] -1.45% | [5] 9.65% | [6] 11.6%

NC(=O)CC(N)C(N)=O (stereo unspecified)
inactive: [1] -8.25% | [2] -33.1% | [3] -47.8% | [4] 13.2% | [5] -18.3% | [6] -3.25%

CC(=O)OCC1OC(n2c(O)c(/C=C3\C=Nc4ccccc43)sc2=S)C(OC(C)=O)C(OC(C)=O)C1OC(C)=O (stereo unspecified)
inactive: [1] 20.4% | [2] -11.7% | [3] -15.4% | [4] 18.9% | [5] -3.5% | [6] 4.9%

COC1OC(CO)C(O)C(OCc2ccccc2)C1OCc1ccccc1 (stereo unspecified)
inactive: [1] -4.35% | [2] 0.5% | [3] -5.35% | [4] -10.3% | [5] -7.4% | [6] -19.3%

O=C(O)C(Br)C(O)c1ccccc1 (stereo unspecified)
inactive: [1] -5.15% | [2] -2.85% | [3] 0.85% | [4] 2.15% | [5] 4.25% | [6] -8.2%

COCCNC(=O)C1C(=O)C(=O)N(CCOC)C1=O (stereo unspecified)
inactive: [1] -17.8% | [2] -7.65% | [3] -17.2% | [4] -4.25% | [5] -19.6% | [6] -3.5%

NC(=O)c1ccc(NC=O)cc1
inactive: [1] -10.3% | [2] 22.2% | [3] -18.9% | [4] 25.1% | [5] -18.1% | [6] -18.9%

CN1C(=O)C(CCCN=C(N)N)NC1=S (stereo unspecified)
inactive: [1] -13.7% | [2] -2.4% | [3] -6.65% | [4] -12.2% | [5] -2.45% | [6] -13.6%
